“And” between values parts separate entries of the source, which are not always exact repeats. Equal entries are not always repeated. Records with an inconclusive call do not appear. Where a call stands in place of a potency, no number is given. A structure can be active in one record and inactive in another. Values without a mark were called inactive. The source made the active and inactive calls. The call rests on the fitted dose curve; in most records, active means well fitted curve in the direction sought with a large enough effect; inconclusive means small, poorly fitted or top-dose-only effect, or another doubt; inactive means no such curve, though single readings can be large; an effect the other way counts as inactive or inconclusive.
What was measured:
Hek293T = assay: Primary qHTS to identify gynecologic anti-cancer compounds using libraries of approved drugs and bioactive compounds (AID 1345084); settings: Gynecologic cancer cell panel viability, ATPlite luminescence, 48 h, control line for the selectivity index; series mostly up to 57.5 µM; further: nearly all actives have a fitted effect of over 55% in size
Procedure, shortened: (§1)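 Cytotoxicity screen measuring ATP content by luciferase luminescence. Each compound is applied at five concentrations for 48 h at 37 C with 5% CO2.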

JEG-3 = assay: as above; settings: Gynecologic cancer cell panel viability, ATPlite luminescence, 48 h; series mostly up to 57.5 µM
Procedure, shortened: as §1

PA-1 = assay: as above; settings: Gynecologic cancer cell panel viability, ATPlite luminescence, 48 h; series mostly up to 57.5 µM
Procedure, shortened: as §1

SKOV3 = assay: as above; settings: Gynecologic cancer cell panel viability, ATPlite luminescence, 48 h; series mostly up to 57.5 µM
Procedure, shortened: as §1

Tov-21-G = assay: as above; settings: Gynecologic cancer cell panel viability, ATPlite luminescence, 48 h; series mostly up to 57.5 µM
Procedure, shortened: as §1

Tov112D = assay: as above; settings: Gynecologic cancer cell panel viability, ATPlite luminescence, 48 h; series mostly up to 57.5 µM
Procedure, shortened: as §1

[1] = Drug repurposing screens with cells derived from glioblastoma tumor samples (AID 1345199); settings: GBM patient neurospheres viability, ATP luminescence, 48 h; further: nearly all actives have a fitted effect of over 40% in size
Procedure, shortened: (§2)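 Primary testing used CD133+ neurospheres from four GBM patients, seven concentrations, 48 h exposure and ATP-based viability; confirmation added three slower-growing patient lines.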

astro = assay: as above; settings: viability, ATP luminescence, 48 h; series mostly up to 45.9 µM
Procedure, shortened: as §2

OV90 = assay: Primary qHTS to identify gynecologic anti-cancer compounds using libraries of approved drugs and bioactive compounds (AID 1345084); settings: Gynecologic cancer cell panel viability, ATPlite luminescence, 48 h; series mostly up to 57.5 µM; further: nearly all actives have a fitted effect of over 55% in size
Procedure, shortened: as §1

[2] = at 45.9 µM (top of the series), tumour line B
[3] = at 45.9 µM (top of the series), tumour line D
[4] = at 46 µM (top of the series), tumour line A
[5] = at 46.1 µM (top of the series), tumour line C
[6] = at 20 µM (top of the series), tumour line C
[7] = at 21.2 µM (top of the series), tumour line B
[8] = at 21.2 µM (top of the series), tumour line D
Potency means the concentration at half of the fitted maximal effect.

With `CN(C)CCC[C@@]1(c2ccc(F)cc2)OCc2cc(C#N)ccc21` the Potency (Hek293T) was “inactive”, the Potency (JEG-3) was “inactive” and the Potency (PA-1) was “inactive”. For the same molecule, the Potency (SKOV3) was “inactive”, the Potency (Tov-21-G) was “inactive” and the Potency (Tov112D) was “inactive”. It also gave an activity, negative = cell killing [1, 2] of 11.5%, an activity, negative = cell killing [1, 3] of -13.7% and an activity, negative = cell killing [1, 4] of -29.3%. For the same molecule, the activity, negative = cell killing [1, 5] was 2.89% and the Potency (astro) was “inactive”.
For `CCCCc1cc2ccccc2c(OCCN(C)C)n1`, the Potency (Hek293T) was “inactive”, the Potency (JEG-3) was “inactive” and the Potency (PA-1) was “inactive”. For the same molecule, the Potency (Tov-21-G) was “inactive”, the Potency (Tov112D) was “inactive” and the activity, negative = cell killing [1, 6] was -4.36%. For the same molecule, the activity, negative = cell killing [1, 7] was -17.4% and the Potency (astro) was “inactive”.
With `NS(=O)(=O)c1ccc(Cl)c(S(N)(=O)=O)c1` the Potency (Hek293T) was “inactive”, the Potency (JEG-3) was “inactive” and the Potency (PA-1) was “inactive”. The Potency (SKOV3) was “inactive”, the Potency (Tov-21-G) was “inactive” and the Potency (Tov112D) was “inactive”. The activity, negative = cell killing [1, 2] was -6.27%, the activity, negative = cell killing [1, 3] was -11.1% and the activity, negative = cell killing [1, 4] was -23.6%. For the same molecule, the activity, negative = cell killing [1, 5] was 27.6% and the Potency (astro) was “inactive”.
For `CCCCCN=C(N)N/N=C/c1c[nH]c2ccc(OC)cc12`, the Potency (Tov112D) was 35.5 µM (active), the activity, negative = cell killing [1, 2] was -10.3% and the activity, negative = cell killing [1, 3] was 8.03%. The activity, negative = cell killing [1, 5] was 9.98% and the Potency (astro) was “inactive”.
For `CCC(CC)(CC(=O)Nc1cccc(/C=C/c2nc(C3CCC3)cs2)c1)C(=O)O`, the Potency (SKOV3) was “inactive”, the Potency (Tov112D) was “inactive” and the Potency (astro) was 15.8 µM (active).
With `CCCCCCCCNC(C)C(O)c1ccc(SC(C)C)cc1` (stereo not drawn) the Potency (Tov112D) was “inactive” and the Potency (astro) was 22.4 µM (active).
With `CCCCCCCCCCCCCC[N+](C)(C)Cc1ccccc1` the Potency (SKOV3) was 22.4 µM (active), the Potency (Tov-21-G) was 20 µM (active) and the Potency (Tov112D) was 14.1 µM (active). The Potency (astro) was 12.6 µM (active).
In the case of `CCCCNc1ccc(C(=O)OCCOCCOCCOCCOCCOCCOCCOCCOCCOC)cc1`, the Potency (JEG-3) is reported as “inactive”, the Potency (Tov-21-G) is reported as “inactive” and the Potency (Tov112D) is reported as “inactive”. The activity, negative = cell killing [1, 6] was 19.8%, the activity, negative = cell killing [1, 7] was -6.92% and the activity, negative = cell killing [1, 8] was -6.38%. The activity, negative = cell killing ([1]; at 21.3 µM (top of the series), tumour line A) was -27% and the Potency (astro) was “inactive”.
With `CN=C(N)NCCC[C@H](N)C(=O)O` the activity, negative = cell killing [1, 2] was -4.01% and -7.28% and -14.2%, the activity, negative = cell killing [1, 3] was -19.7% and 0.377% and -12.4% and the activity, negative = cell killing [1, 4] was -28.1%. The activity, negative = cell killing [1, 5] was 8.15% and -7.9% and -1.89% and the Potency (astro) was “inactive”.
With `NC(N)=NCc1cccc(I)c1` the activity, negative = cell killing [1, 2] was -24.3% and -14.8%, the Potency ([1]; tumour line A) was 12.6 µM (active) and the Potency (astro) was “inactive”.
In the case of `C#C[C@]1(O)CC[C@H]2[C@@H]3CCC4=Cc5oncc5C[C@]4(C)[C@H]3CC[C@@]21C`, the Potency (JEG-3) is reported as “inactive”, the Potency (OV90) is reported as “inactive” and the Potency (PA-1) is reported as 10 µM (active). The Potency (Tov-21-G) was “inactive”, the Potency (Tov112D) was “inactive” and the activity, negative = cell killing [1, 2] was -5.62%. For the same molecule, the activity, negative = cell killing [1, 3] was -8.01%, the activity, negative = cell killing [1, 4] was -25.3% and the activity, negative = cell killing [1, 5] was -28.8%. For the same molecule, the Potency (astro) was “inactive”.
For `CC(=C(CCOC(=O)C(C)C)SSC(CCOC(=O)C(C)C)=C(C)N(C=O)Cc1cnc(C)nc1N)N(C=O)Cc1cnc(C)nc1N`, the Potency (JEG-3) was “inactive”, the Potency (OV90) was “inactive” and the Potency (PA-1) was “inactive”. For the same molecule, the Potency (SKOV3) was “inactive”, the Potency (Tov-21-G) was “inactive” and the Potency (Tov112D) was “inactive”. The activity, negative = cell killing [1, 2] was 1.68%, the activity, negative = cell killing [1, 3] was 3.5% and the activity, negative = cell killing [1, 5] was -16.1%. The Potency (astro) was “inactive”.
With `CNCCCCOc1ccccc1Cc1ccccc1` the Potency (JEG-3) was “inactive”, the Potency (PA-1) was “inactive” and the Potency (Tov-21-G) was “inactive”. The Potency (Tov112D) was “inactive”.
For `Nc1nc(Cl)nc2c1ncn2[C@@H]1O[C@H](CO)[C@@H](O)[C@@H]1F`, the Potency (JEG-3) was 11.2 µM (active), the Potency (OV90) was 0.398 µM (active) and the Potency (PA-1) was 1.26 µM (active). The Potency (Tov112D) was 0.316 µM (active) and the Potency (astro) was 10 µM (active).
In the case of `O[C@@H](c1cc(C(F)(F)F)nc2c(C(F)(F)F)cccc12)[C@H]1CCCCN1`, the Potency (SKOV3) is reported as 25.1 µM (active) and the Potency (astro) is reported as 22.4 µM (active).
In the case of `CN1CCc2cccc3c2[C@H]1Cc1ccc(O)c(O)c1-3`, the Potency (Hek293T) is reported as “inactive”, the Potency (OV90) is reported as “inactive” and the Potency (SKOV3) is reported as “inactive”. For the same molecule, the activity, negative = cell killing [1, 5] was -0.121%, the Potency ([1]; tumour line A) was 11.2 µM (active) and the Potency (astro) was 20 µM (active).
In the case of `CC[C@H](c1ccc(O)cc1)[C@@H](CC)c1ccc(O)cc1`, the Potency (JEG-3) is reported as “inactive”, the Potency (PA-1) is reported as “inactive” and the Potency (SKOV3) is reported as “inactive”. The Potency (Tov-21-G) was “inactive”, the Potency (Tov112D) was “inactive” and the activity, negative = cell killing [1, 6] was -16.2%. The activity, negative = cell killing [1, 7] was 5.51%, the activity, negative = cell killing [1, 8] was -30% and the Potency ([1]; tumour line A) was 14.1 µM (active).
For `CCOC(=O)[C@H](CCc1ccccc1)N[C@@H](C)C(=O)N1[C@H](C(=O)O)C[C@H]2CCCC[C@@H]21`, the activity, negative = cell killing [1, 3] was 2.82%, the activity, negative = cell killing [1, 4] was -15.6% and the activity, negative = cell killing [1, 5] was 1.22% and -4.13%. The Potency (astro) was “inactive”.
With `C[N+]1(CC2COC(c3ccccc3)(C3CCCCC3)O2)CCCCC1` (stereo not drawn) the Potency (Hek293T) was “inactive”, the Potency (JEG-3) was “inactive” and the Potency (SKOV3) was “inactive”. For the same molecule, the Potency (Tov-21-G) was “inactive”, the Potency (Tov112D) was “inactive” and the Potency (astro) was “inactive”.
For `CCC1Nc2cc(Cl)c(S(N)(=O)=O)cc2S(=O)(=O)N1` (stereo not drawn), the Potency (JEG-3) was “inactive”, the Potency (OV90) was “inactive” and the Potency (PA-1) was “inactive”. For the same molecule, the Potency (SKOV3) was “inactive”, the Potency (Tov-21-G) was “inactive” and the Potency (Tov112D) was “inactive”. It also gave an activity, negative = cell killing [1, 2] of -19.7%, an activity, negative = cell killing [1, 3] of 9.79% and an activity, negative = cell killing [1, 5] of -1.53%. The Potency (astro) was “inactive”.
With `CC[C@]12CCCN3CCc4c(n(c5ccccc45)C(=O)C1)[C@@H]32` the Potency (JEG-3) was “inactive”, the Potency (OV90) was “inactive” and the Potency (PA-1) was 20 µM (active). The Potency (Tov112D) was 28.2 µM (active) and 31.6 µM (active), the activity, negative = cell killing [1, 7] was -16.8% and the activity, negative = cell killing [1, 8] was -29.4%. For the same molecule, the Potency ([1]; tumour line A) was 6.31 µM (active).
In the case of `COc1cc(N)c(Cl)cc1C(=O)NC1CCN(Cc2ccccc2)CC1`, the Potency (JEG-3) is reported as “inactive”, the Potency (PA-1) is reported as “inactive” and the Potency (SKOV3) is reported as “inactive”. For the same molecule, the Potency (Tov-21-G) was “inactive”, the Potency (Tov112D) was “inactive” and the activity, negative = cell killing [1, 6] was 12.2%. The activity, negative = cell killing [1, 7] was -4.38%, the activity, negative = cell killing [1, 8] was -20.9% and the Potency ([1]; tumour line A) was 11.2 µM (active). For the same molecule, the Potency (astro) was “inactive”.
In the case of `CN(C)CCOC(c1ccc(Cl)cc1)c1ccccn1` (stereo not drawn), the Potency (JEG-3) is reported as “inactive”, the activity, negative = cell killing [1, 2] is reported as -15.3% and the activity, negative = cell killing [1, 3] is reported as -15.7%. For the same molecule, the activity, negative = cell killing [1, 5] was 3.84%, the Potency ([1]; tumour line A) was 15.8 µM (active) and the Potency (astro) was “inactive”.
For `CC(C)n1c(/C=C/[C@@H](O)C[C@@H](O)CC(=O)O)c(-c2ccc(F)cc2)c2ccccc21`, the Potency (Hek293T) was “inactive”, the Potency (OV90) was 8.91 µM (active) and the Potency (SKOV3) was “inactive”. For the same molecule, the Potency (Tov-21-G) was “inactive”, the activity, negative = cell killing [1, 2] was -35.6% and the activity, negative = cell killing [1, 3] was -90.6%. The activity, negative = cell killing [1, 5] was -19.1% and the Potency ([1]; tumour line A) was 11.2 µM (active).
In the case of `O=C(Nc1ccccc1)OCC(CN1CCCCC1)OC(=O)Nc1ccccc1` (stereo not drawn), the Potency (JEG-3) is reported as “inactive”, the Potency (PA-1) is reported as “inactive” and the Potency (Tov-21-G) is reported as “inactive”. For the same molecule, the Potency (Tov112D) was “inactive”, the activity, negative = cell killing [1, 6] was -1.96% and the Potency ([1]; tumour line A) was 11.2 µM (active). The Potency ([1]; tumour line D) was 10 µM (active) and the Potency (astro) was “inactive”.
With `CCN(CC)CCOc1ccc2c(c1)C(=O)c1cc(OCCN(CC)CC)ccc1-2` the Potency (OV90) was 12.6 µM (active), the Potency (Tov-21-G) was 22.4 µM (active) and the Potency (astro) was “inactive”.

From PubChem BioAssay (NCATS)
